Inconclusive results are not listed. The source made the active and inactive calls. Calls follow the shape of the dose curve; as a rule, active = well fitted curve in the direction sought with a large enough effect; inconclusive = small, poorly fitted or top-dose-only effect, or another doubt; inactive = no such curve, though single readings can be large; an effect the other way counts as inactive or inconclusive.
Tests used:
[1] = qHTS assay for measurement of the activity of small molecule inhibitors on Zika virus induced Caspase-3 activity in human iPSC derived neural progenitor cells (hNPCs) (AID 1224857); also: % of control where 0% means no effect; nearly all actives have a fitted effect of over 65% in size
How it was run: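 Values are percent inhibition of virus-induced caspase-3/7 signal, scaled between uninfected cells and ZIKV-infected cells. Infection used 2 FFU/cell for 6 h after 1 h compound exposure.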

[2] = qHTS assay for measurement of the activity of small molecule inhibitors on Zika virus induced Caspase-3 activity in human astrocytoma cells (AID 1224859);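 also: plate controls were ZIKV-infected untreated cells for no effect and uninfected cells for full effect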
How it was run: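 Compound added 1 h pre-infection; ZIKV 2 FFU/cell on SNB-19 cells, 6 h, 37 C/5% CO2. Caspase-Glo 3/7 luminescence; values as % inhibition of ZIKV-induced caspase activity.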

[3] = qHTS assay to identify small molecule inhibitors of chordoma cells - UCH-1 (AID 1259355); also: % is scaled to controls: 0 for no effect and ±100 for the full control effect; nearly all actives have a fitted effect of over 55% in size
How it was run: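 Screening used approved and investigational drugs in 15-point titration against 800 seeded cells per well. A fixed combination of auranofin with camptothecin, doxorubicin, rubitecan and topotecan followed compound addition, and growth was scored by CellTiter-Glo after 48hr.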

[4] = qHTS assay to identify small molecule inhibitors of chordoma cells - UCH-2 (AID 1259356); also: series mostly up to about 46 µM; % is scaled to controls: 0 for no effect and ±100 for the full control effect
[5] = P-glycoprotein substrates identified in KB-8-5-11 adenocarcinoma cell line, qHTS therapeutic library screen (AID 1346987); details: outcome: dose series up to 44.5 µM; also: nearly all actives have a fitted effect of over 65% in size
How it was run: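 In this qHTS, P-gp-rich KB-8-5-11 cells received library compounds across a concentration range. Viability was quantified by luminescence after 72 h at 37 degree C.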

[6] = qHTS Assay for Identifying Gametocytocidal Compounds (AID 743244);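 also: % is scaled to controls: 0 for no effect and ±100 for the full control effect; actives lower the fluorescent signal which means gametocytes are killed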; details: P. falciparum 3D7 stage III-V gametocytes, alamarBlue, 72 h; max response: stronger effect = lower value
How it was run: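 Stage III–V gametocytes of P. falciparum 3D7 were seeded at 20,000 cells/well onto pre-dispensed compounds. After 72 h, 37 °C, 5% CO2, alamarBlue was added for another 24 h.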

[7] = P-glycoprotein substrates identified in KB-3-1 adenocarcinoma cell line, qHTS therapeutic library screen (AID 1346986); details: outcome: dose series up to 44.5 µM; also: nearly all actives have a fitted effect of over 60% in size
How it was run: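 Viability by CellTiter-Glo after 72 h compound exposure at 37 degree C, 5% CO2. Cytotoxic call: curve class -1.1 to -2.4, maximum response >50%, AC50 < 10 uM, compared across KB-3-1 and P-gp-overexpressing KB-8-5-11.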

Measured: max response

NC(=O)CCCCC1CCSS1 (stereo not drawn)
inactive: [1] | [2] | [3] | [4]

Nc1ncnc(Nc2ccccc2)n1
inactive: [1] | [2] | [3] | [4] | [5]

C=CCSCC1Nc2cc(Cl)c(S(N)(=O)=O)cc2S(=O)(=O)N1 (stereo not drawn)
inactive: [1] | [2] | [3] | [4]

O=C(CN1CCNCC1)NC1CCCCC1
inactive: [1] | [2] | [3] | [4] | [5]

O=C(Cn1ccnc1[N+](=O)[O-])NCCO
inactive: [1] | [2] | [3] | [4] | [5]

CC(=O)OCC(=O)[C@@]1(O)CC[C@H]2[C@@H]3CCC4=CC(=O)C=C[C@]4(C)[C@@]3(F)[C@@H](O)C[C@@]21C
inactive: [1] | [2] | [3] | [4] | [5]

O=C(O)CCCc1ccccc1
inactive: [6] 13.9% | [1] | [2] | [3] | [4] | [7]

O=C(O)CNC(=O)c1ccccc1I
inactive: [1] | [2] | [3] | [4] | [5]

NC(=O)CC[C@@H](N)C(=O)O
inactive: [1] | [2] | [3] | [4] | [5]

CCOc1ccc(C(=O)OCCN(CC)CC)cc1
inactive: [1] | [2] | [3] | [4] | [5]

O=C(O)Cn1c(C(=O)Nc2nc(-c3ccccc3Cl)cs2)cc2ccccc21
inactive: [1] | [2] | [3] | [4] | [5]

OCC(O)CS (stereo not drawn)
inactive: [1] | [2] | [3] | [4] | [5]

CCN(CC)CC1CCCCN1CC(=O)N1c2ccccc2C(=O)Nc2cccnc21 (stereo not drawn)
inactive: [1] | [2] | [3] | [4] | [5]

OC(CCN1CCCC1)(c1ccccc1)C1CCCCC1 (stereo not drawn)
inactive: [1] | [2] | [3] | [4] | [5]

C[N+]1(C)CCCC(OC(=O)C(O)(c2ccccc2)c2ccccc2)C1 (stereo not drawn)
inactive: [1] | [2] | [3] | [4] | [5]

O=C(Cn1ccnc1[N+](=O)[O-])NCc1ccccc1
inactive: [1] | [2] | [3] | [4]

C[C@]1(Cn2ccnn2)[C@H](C(=O)O)N2C(=O)C[C@H]2S1(=O)=O
inactive: [1] | [2] | [3] | [4] | [5]

CN1C(=O)CC(c2ccccc2)C1=O (stereo not drawn)
inactive: [1] | [2] | [3] | [4] | [5]

CC(C)C[C@@H](N)C(=O)O
inactive: [6] -9.37% | [1] | [2] | [3] | [4] | [7] | [5]

CCCCCCCCCCCCCCCCC(C(=O)O)C(O)(CC(=O)O)C(=O)O (stereo not drawn)
inactive: [1] | [2] | [3] | [4]

O=C(NCN1CCOCC1)c1cnccn1
inactive: [1] | [2] | [3] | [4]

O=c1[nH]c2cc(C(F)(F)F)c(N3CCOCC3)cc2n(CP(=O)(O)O)c1=O
inactive: [1] | [2] | [3] | [4] | [5]

O=C(O)C(S)C(S)C(=O)O (stereo not drawn)
inactive: [1] | [2] | [3] | [4]

NCC1CCC(C(=O)Oc2ccc(CCC(=O)O)cc2)CC1 (stereo not drawn)
inactive: [1] | [2] | [3] | [4] | [5]

CC(=O)N(CC(O)CO)c1c(I)c(C(=O)NCC(O)CO)c(I)c(C(=O)NCC(O)CO)c1I (stereo not drawn)
inactive: [1] | [2] | [3] | [4] | [5]

COCC(=O)Nc1c(I)c(C(=O)NCC(O)CO)c(I)c(C(=O)N(C)CC(O)CO)c1I (stereo not drawn)
inactive: [1] | [2] | [3] | [4] | [5]

CC(=O)OC[C@H]1O[C@@](COC(C)=O)(O[C@H]2O[C@H](COC(C)=O)[C@@H](OC(C)=O)[C@H](OC(C)=O)[C@H]2OC(C)=O)[C@@H](OC(C)=O)[C@@H]1OC(C)=O
inactive: [1] | [2] | [3] | [4] | [5]

COc1ccc2cc(CCC(C)=O)ccc2c1
inactive: [1] | [2] | [3] | [4]

NC(N)=NS(=O)(=O)c1ccc(N)cc1
inactive: [1] | [2] | [3] | [4] | [5]

CCOC(=O)[C@H](CCc1ccccc1)N[C@@H](C)C(=O)N1CCC[C@H]1C(=O)O
inactive: [1] | [2] | [3] | [4]

CC(C)c1cc2c(cc1S(=O)(=O)O)[C@@]1(C)CCC[C@@](C)(C(=O)O)[C@@H]1CC2
inactive: [1] | [2] | [3] | [4] | [5]

Cc1ccsc1C(=CCCN1CCC[C@@H](C(=O)O)C1)c1sccc1C
inactive: [1] | [2] | [3] | [4]

C[C@H]1COc2c(C3(N)CC3)c(F)cc3c(=O)c(C(=O)O)cn1c23
inactive: [1] | [2] | [3] | [4] | [5]

C[C@@H]1O[C@@H](OC[C@H]2O[C@@H](Oc3c(-c4ccc(O)c(O)c4)oc4cc(O)cc(O)c4c3=O)[C@H](O)[C@@H](O)[C@@H]2O)[C@H](O)[C@H](O)[C@H]1O
inactive: [1] | [2] | [3] | [4] | [5]

CN/C(=C\[N+](=O)[O-])NCCSCc1csc(CN(C)C)n1
inactive: [1] | [2] | [3] | [4] | [5]

COc1ccccc1Oc1c(NS(=O)(=O)c2ccc(C(C)(C)C)cc2)nc(-c2ncccn2)nc1OCCO
inactive: [1] | [2] | [3] | [4] | [5]

CCN(CC)S(=O)(=O)c1ccc(C(=O)O)cc1
inactive: [1] | [2] | [3] | [4]

Source: PubChem BioAssay (NCATS)
